# Measurements published in PubChem BioAssay (NCATS).
# Several values for one entry are separate records, joined by “and”; a condition that tells them apart may be missing. Equal values may be shown once. Records with an inconclusive call do not appear. Some structures have more than one record in an assay (separate samples or runs), and their calls can disagree. Activity calls are given as the source filed them. Calls come from the whole dose curve; as a rule, active = well fitted inhibition curve with a large enough effect; inconclusive = small, poorly fitted or top-dose-only effect; inactive = flat fitted curve, though single readings scatter.
# Assay: P-glycoprotein substrates identified in KB-8-5-11 adenocarcinoma cell line, qHTS therapeutic library screen (AID 1346987); note: nearly all actives have a fitted effect of over 65% in size
# Conditions: KB-8-5-11 (P-gp overexpressing) viability, CellTiter-Glo, 72 h; series mostly up to 44.5 µM
# Text: The ATP-binding cassette transporters P-glycoprotein (P-gp) is known to limit brain penetration of many chemotherapy drugs. […] As such, we developed a high-throughput screen (HTS) to identify substrates of P-gp from a series of chemical libraries including the National Center for Advancing Translational Sciences Pharmaceutical Collection NPC, 2,816 compounds), testing a total of 10,804 compounds, most of which have known mechanisms of action. We used the CellTiter-Glo viability assay to test library compounds against the parental KB-3-1 human cervical adenocarcinoma cell line and the colchicine-selected sub-line KB-8-5-11 that over-expresses P-gp. KB-8-5-11 cells were also tested in the presence of a P-gp inhibitor (tariquidar) to assess reversability of transporter-mediated resistance. Of the tested compounds, a total of 90 P-gp substrates were identified including 55 newly identified P-gp substrates. Substrates were confirmed using an orthogonal killing assay against HEK-293 cells transfected with P-gp. As exemplars, we confirmed that […] (cyclin-dependent kinase inhibitor); AT9283, (Janus kinase 2/3 inhibitor); ispinesib (kinesin spindle protein inhibitor); gedatolisib (PKI-587, phosphoinositide 3-kinase/mammalian target of rampamycin inhibitor); GSK-690693 (AKT inhibitor); and KW-2478 (heat shock protein 90 inhibitor) were substrates , and direct ATPase stimulation was assessed. ABCG2 was also found to confer high levels of resistance to AT9283, GSK-690693 and gedatolisib, while ispinesib, AT7519 and KW-2478 were weaker substrates.
# The HeLa derivative cell line, KB-3-1, and its colchicine-selected, P-gp-overexpressing subline, KB-8-5-11 were maintained in DMEM with 10% FCS and Pen/Strep with glutamine at 37 degree C in 5% CO2. For KB-8-5-11 cells, colchicine was added to the medium at a concentration of 100 ng/mL. HEK-293 cells transfected with empty vector (pcDNA) or vector containing human ABCB1 (MDR-19) or ABCG2 (R-5) have been described previously (Robey, Lin, Qiu, Chan & Bates, 2011) and were maintained in EMEM supplemented with 10% FCS, Pen/Strep and glutamine with 2 mg/ml G418 to select for the expression of the transporter. Cultures were confirmed to be free of mycoplasma infection using the MycoAlert Mycoplasma Detection Kit (Lonza, Walkersville, MD). For the screen, assay medium was identical to culture medium except for KB-8-5-11 where colchicine was excluded from the medium.
# All cell lines were plated into 1536-well plates at 500 cells/well in 5 uL media. Compounds were then pinned in dose-response using a 1536-head pin tool (Kalypsis, San Diego, CA) and plates were incubated at 37 degree C in 5% CO2 for an additional 72 h. CellTiter-Glo reagent (Promega) was dispensed into the wells, incubated for 5 min and luminescence was read on a ViewLux instrument (Perkin-Elmer). Cytotoxic compounds were defined as those that yielded a curve class of -1.1, -1.2, -2.1, -2.2, -2.3, or -2.4, a maximum response of >50% and an AC50 of < 10 uM. Cherry-picked hits from screening analysis were tested with both the KB pair of cell lines, and the pcDNA (empty vector control) and MDR-19 (P-gp overexpressing) pair were tested, in the absence and presence of tariquidar.
# Potency is the fitted concentration of half-maximal effect.
row,SMILES,Potency
1,N#Cc1c(O)c2c(-c3ccc(-c4ccccc4O)cc3)csc2[nH]c1=O,inactive
2,O=C(C=Cc1cccnc1)NCCCCC1CCN(C(=O)c2ccccc2)CC1,0.0166 µM (active)
3,CC(C)(C)c1cc(C(C)(C)C)c(NC(=O)c2c[nH]c3ccccc3c2=O)cc1O,inactive
4,CS(=O)(=O)c1ccc(-c2cnc(N)c(C(=O)Nc3ccccc3)n2)cc1,inactive
5,COc1ccc(F)c(F)c1C(=O)c1cnc(NC2CCN(S(C)(=O)=O)CC2)nc1N,3.72 µM (active) and 4.11 µM (active)
6,Cn1c2cc(S(C)=O)sc2c2cnn(Cc3cccc(N)c3)c(=O)c21 (stereo not given),inactive
7,Nc1cccc(-c2cc3c(Oc4cccc(O)c4)ncnc3[nH]2)c1,20.9 µM (active)
8,CNC(=O)c1cc(Oc2ccc(NC(=O)Nc3cc(C(C)(C)C)nn3-c3ccc4ncccc4c3)c(F)c2)ccn1,18.7 µM (active)
9,COc1cc(=C2C=c3ccccc3=N2)[nH]c1=Cc1[nH]c(C)cc1C,2.96 µM (active)
10,CC(C)=CCCC(C)=CCCC(C)=CCSc1ccccc1C(=O)O,1.32 µM (active)
11,N#CCNC(=O)c1ccc(-c2ccnc(Nc3ccc(N4CCOCC4)cc3)n2)cc1,8.33 µM (active) and 5.8 µM (active)
12,c1cc(-c2cnn3cc(-c4ccc(OCCN5CCCCC5)cc4)cnc23)ccn1,2.35 µM (active) and 10.3 µM (active)
13,CN1CCC(CNc2ccc3ncc(-c4cccc(OC(F)(F)F)c4)n3n2)CC1,13.2 µM (active) and 18.4 µM (active)
14,O=C(NCCCNc1nc(Nc2cccc(NC(=O)N3CCCC3)c2)ncc1I)c1cccs1,16.6 µM (active)
15,CCCNC(=O)Nc1ccc(Oc2ncnc3cc(OC)c(OC)cc23)cc1Cl,inactive
16,COc1cc2ncnc(Nc3ccc(F)c(Cl)c3)c2cc1NC(=O)C=CCN1CCCCC1,inactive
17,CS(=O)(=O)N1CCN(Cc2cc3nc(-c4cccc5[nH]ncc45)nc(N4CCOCC4)c3s2)CC1,2.91 µM (active)
18,O=C(Nc1cn[nH]c1-c1nc2ccc(CN3CCOCC3)cc2[nH]1)NC1CC1,inactive
19,CCC[C@H](NC(=O)C(C#N)=Cc1cccc(Br)n1)c1ccccc1,18.7 µM (active)
20,COc1cc(C(=O)NS(=O)(=O)c2ccccc2C)ccc1Cc1cn(C)c2ccc(NC(=O)OC3CCCC3)cc12,inactive

row,SMILES,Potency
1,COC(=O)C1=C(C)NC(C)=C(C(=O)OCCN2CCN(C(c3ccccc3)c3ccccc3)CC2)C1c1cccc([N+](=O)[O-])c1 (stereo not given),20.6 µM (active) and inactive
2,CC=C1NC(=O)[C@H]2CSSCCC=C[C@H](CC(=O)N[C@H](C(C)C)C(=O)N2)OC(=O)[C@H](C(C)C)NC1=O,8.33 µM (active)
3,C=CC(=O)Nc1cccc(Oc2nc(Nc3ccc(N4CCN(C)CC4)cc3OC)ncc2Cl)c1,inactive and 20.6 µM (active)
4,O=C(NC1CCNCC1)c1[nH]ncc1NC(=O)c1c(Cl)cccc1Cl,inactive
5,COC(=O)C[C@](O)(CCCC(C)(C)O)C(=O)O[C@@H]1C(OC)=C[C@]23CCCN2CCc2cc4c(cc2[C@H]13)OCO4,8.2 µM (active)
6,CNC(=O)c1c(F)cccc1Nc1nc(Nc2cc3c(cc2OC)CCN3C(=O)CN(C)C)nc2[nH]ccc12,16.6 µM (active) and 18.4 µM (active)
7,COc1cc(C(C)C)c2c(c1)S(=O)(=O)N(COc1cc(=O)n3cccc(OCCN4CCCCC4)c3n1)C2=O,inactive
8,Cc1cnc(Nc2ccc(F)cc2Cl)nc1-c1c[nH]c(C(=O)N[C@H](CO)c2cccc(Cl)c2)c1,23.5 µM (active)
9,CN(C)Cc1c(C(=O)NCCOc2ccc(C(=O)NO)cc2)oc2ccccc12,7.43 µM (active) and 4.61 µM (active)
10,CC(C)CC(=O)Nc1n[nH]c2c1CN(C(=O)C1CCN(C)CC1)C2(C)C,inactive
11,COc1cc2c(Oc3ccc(NC(=O)C4(C(=O)Nc5ccc(F)cc5)CC4)cc3F)ccnc2cc1OCCCN1CCOCC1,935 nM (active) and 5.17 µM (active)
12,O=C(O)[C@H](Cc1c[nH]c2ccccc12)N1C(=O)c2ccccc2C1=O,inactive
13,Cc1coc2c1C(=O)C(=O)c1c-2ccc2c1CCCC2(C)C,inactive and 9.2 µM (active)
14,NCC(=O)Nc1ccc(-n2nc(C(F)(F)F)cc2-c2ccc3c(ccc4ccccc43)c2)cc1,14.8 µM (active) and 10.3 µM (active)
15,COc1cc2c(Oc3ccc4[nH]c(C)cc4c3F)ncnc2cc1OCCCN1CCCC1,23.5 µM (active) and 18.4 µM (active)
16,CC(NCc1ccc2c(c1)nc(NC(=O)c1ccc(-c3cn[nH]c3)s1)n2CC(C)(C)O)C(C)(C)C (stereo not given),4.18 µM (active)
17,O=C(C=Cc1c(C(=O)O)[nH]c2cc(Cl)cc(Cl)c12)Nc1ccccc1,inactive
18,CC[C@@H]1C(=O)N(C)c2cnc(Nc3ccc(C(=O)NC4CCC(N5CCN(CC6CC6)CC5)CC4)cc3OC)nc2N1C(C)C (stereo not given in full),372 nM (active) and 326 nM (active) and 231 nM (active)
19,C[C@@H]1COC(Nc2ccc3ncnc(Nc4ccc(OCc5nccs5)c(Cl)c4)c3c2)=N1,20.9 µM (active)
20,C=CC(=O)Nc1cc2c(Nc3ccc(F)c(Cl)c3)ncnc2cc1OCCCN1CCOCC1,18.4 µM (active)
